Source: publication PMC5540273 (PLoS ONE, 2017)

Assays:
Settings in all cases: concentration: 1 μM,replicates: in singlicate; n = 1
FGFR1 = system: FGFR1
FGFR2 = system: FGFR2
FGFR3 = system: FGFR3
FGFR4 = system: FGFR4
FGR = system: FGR
FLT1 = system: FLT1
FLT3-autoinhibited = system: FLT3-autoinhibited
FLT3 = system: FLT3
FLT4 = system: FLT4
FRK = system: FRK
FYN = system: FYN
GAK = system: GAK
GCN2(Kin.Dom.2,S808G) = system: T1, GCN2(Kin.Dom.2,S808G)
T1 construct: gene EIF2AK4

GRK1 = system: GRK1
GRK2 = system: T2, GRK2
T2 construct: gene ADRBK1

GRK3 = system: T3, GRK3
T3 construct: gene ADRBK2

GRK4 = system: GRK4
GRK7 = system: GRK7
GSK3A = system: GSK3A
GSK3B = system: GSK3B
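Note: KINOMEscan kinase panel screen.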

SMILES | %Inh (FGFR1) | %Inh (FGFR2) | %Inh (FGFR3) | %Inh (FGFR4) | %Inh (FGR) | %Inh (FLT1) | %Inh (FLT3-autoinhibited) | %Inh (FLT3) | %Inh (FLT4) | %Inh (FRK) | %Inh (FYN) | %Inh (GAK) | %Inh (GCN2(Kin.Dom.2,S808G)) | %Inh (GRK1) | %Inh (GRK2) | %Inh (GRK3) | %Inh (GRK4) | %Inh (GRK7) | %Inh (GSK3A) | %Inh (GSK3B)
CC(=O)c1c(-c2ccncc2)[nH]c(-c2ccncc2)c1C [GW493036] | 0% | 0% | 0% | 9% | 27% | 10% | 0% | 0% | 0% | 0% | 37% | 27% | 0% | 0% | 0% | 66% | 0% | 0% | 81% | 58%
CC(=O)Nc1ccc(-c2cc3ncnc(SCC(=O)O)c3s2)cc1 | 27% | 15% | 0% | 0% | 21% | 5% | 33% | 39% | 0% | 0% | 0% | 59% | 0% | 0% | 11% | 19% | 6% | 0% | 0% | 3%
CCn1c(-c2nonc2N)nc2cncc(CNC3CCNCC3)c21.Cl [SB-747651] | 0% | 0% | 5% | 6% | 1% | 8% | 3% | 0% | 10% | 0% | 43% | 19% | 6% | 5% | 0% | 59% | 0% | 0% | 37% | 24%
CN1CCN(CCCNc2nccc(-c3c(-c4ccc(F)cc4)nn4cc(C(N)=O)ccc34)n2)CC1 [GW622475] | 28% | 0% | 8% | 0% | 0% | 54% | 1% | 10% | 28% | 0% | 9% | 87% | 5% | 0% | 0% | 0% | 9% | 0% | 33% | 33%
O=C(Nc1ccccc1)c1cccc(Oc2ccc3nccn3n2)c1 | 41% | 19% | 20% | 0% | 10% | 79% | 16% | 0% | 5% | 0% | 1% | 8% | 0% | 0% | 0% | 26% | 0% | 0% | 0% | 0%
CS(=O)(=O)c1cccc(CNc2nc(Nc3ccc4c(c3)[C@@H]3C[C@@H]4CNC3=O)ncc2C(F)(F)F)c1 | 86% | 85% | 73% | 92.1% | 31% | 94.4% | 75% | 99.6% | 99.4% | 0% | 0% | 26% | 57% | 28% | 0% | 0% | 27% | 0% | 74% | 0%
CN(c1ccccc1CNc1nc(Nc2ccc3c(c2)CC(=O)N3)ncc1C(F)(F)F)S(C)(=O)=O | 68% | 64% | 47% | 11% | 37% | 53% | 19% | 99.5% | 85% | 54% | 0% | 45% | 0% | 12% | 0% | 0% | 7% | 47% | 64% | 0%
CNC(=O)c1ccccc1Nc1nc(Nc2cccc(CS(C)(=O)=O)c2)ncc1C.O=CO [GSK1520489] | 99.9% | 99.3% | 99.8% | 94.6% | 99.2% | 98.2% | 89% | 99.1% | 100% | 98.2% | 98.9% | 94.7% | 100% | 8% | 0% | 100% | 85% | 40% | 25% | 34%
O=c1[nH]cc(-c2ccc(O)cc2)c2sc(-c3ccncc3)cc12 [GSK1033723] | 0% | 0% | 16% | 13% | 21% | 9% | 0% | 0% | 1% | 0% | 21% | 16% | 6% | 0% | 0% | 0% | 0% | 0% | 63% | 22%
O=C(Nc1cccc(C(F)(F)F)c1)c1cccc(Oc2ccc3nccn3n2)c1 | 24% | 15% | 5% | 6% | 0% | 97.4% | 17% | 18% | 78% | 87% | 62% | 0% | 0% | 9% | 0% | 35% | 10% | 0% | 0% | 2%
CN1CCN(CCNc2nc3cc(Oc4ccc(NC(=O)Nc5cc(C(F)(F)F)ccc5F)cc4)ccc3[nH]2)CC1.Cl.Cl [GW768504] | 6% | 0% | 0% | 0% | 0% | 90.7% | 0% | 98.1% | 49% | 69% | 0% | 0% | 24% | 0% | 0% | 0% | 17% | 0% | 20% | 0%
CN(c1cccc(CNc2nc(Nc3ccc4c(c3)CC(=O)N4)ncc2C(F)(F)F)c1)S(C)(=O)=O | 26% | 31% | 11% | 0% | 25% | 35% | 39% | 98.7% | 38% | 0% | 0% | 33% | 10% | 25% | 0% | 0% | 19% | 0% | 35% | 0%
Cc1cccc(-c2nc(Nc3ccncc3)c3sccc3n2)n1 [GW869641] | 16% | 0% | 7% | 8% | 11% | 26% | 14% | 41% | 15% | 1% | 0% | 13% | 5% | 0% | 17% | 11% | 15% | 42% | 0% | 40%
c1ccc(Oc2ccc(Nc3ccnc4ccc(-c5ccccn5)cc34)cc2)cc1 [GW407034] | 0% | 34% | 25% | 4% | 69% | 14% | 0% | 0% | 3% | 38% | 62% | 17% | 1% | 0% | 0% | 46% | 16% | 0% | 7% | 9%
O=C1NCCc2[nH]c(-c3ccncc3)cc21 | 0% | 4% | 10% | 0% | 20% | 6% | 12% | 0% | 0% | 0% | 0% | 5% | 0% | 14% | 25% | 36% | 3% | 27% | 88% | 54%
CC(=O)Nc1nc2cnc(Nc3cc(NC(=O)c4cccc(CC(C)(C)C#N)c4)ccc3C)nc2s1 | 0% | 1% | 4% | 0% | 24% | 3% | 0% | 8% | 73% | 83% | 0% | 9% | 0% | 0% | 15% | 0% | 0% | 44% | 0% | 2%
C[C@@H]1CNc2c(sc3ccc4nc(-c5ccc(O)cc5)ccc4c23)C(=O)N1 | 14% | 16% | 12% | 31% | 0% | 6% | 6% | 16% | 0% | 0% | 4% | 0% | 12% | 41% | 0% | 0% | 28% | 24% | 9% | 0%
COc1cc2nccc(Nc3ccc(Oc4ccccc4)cc3)c2cc1OC.Cl [GI261656] | 0% | 0% | 1% | 0% | 95.5% | 20% | 0% | 69% | 50% | 66% | 86% | 0% | 5% | 0% | 0% | 24% | 0% | 0% | 6% | 13%
Nc1nccc(-c2ccc3c(N)n[nH]c3c2)n1 [GSK1034945] | 0% | 0% | 0% | 12% | 15% | 6% | 2% | 0% | 11% | 0% | 32% | 15% | 0% | 100% | 0% | 40% | 52% | 0% | 0% | 19%
Cl.c1ccc(Oc2ccc(Nc3ccnc4cc(-c5ccc(CN6CCNCC6)o5)ccc34)cc2)nc1 [GW567142] | 0% | 0% | 0% | 0% | 74% | 8% | 41% | 90.4% | 6% | 7% | 82% | 68% | 0% | 0% | 10% | 0% | 0% | 0% | 19% | 0%
